Assay outcomes deposited in PubChem by Broad Institute.
Hits are enriched below; roughly 2.7% of the tested compounds scored in any of these assays.
INS-1E GSIS act = GLuc luminescence reporter in INS-1E cells, primary screen for activators of glucose-dependent secretion of insulin. 370,000 compounds, 0.61% hits. activation, % at 16.6 µM. INS-1E GLuc reporter insulin secretion, 2-3 h;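 active means lowest replicate activation of at least 40%, so every replicate reaches that level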;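 further: 0% = median of neutral control wells and 100% = median of IBMX positive control wells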
Env fusion inh = HIV envelope-mediated fusion inhibition. HeLa-JRFL Env/CEM21 cell fusion, luciferase. inhibition, % at 12.3 µM. 360,000 compounds, 1.1% hits. AID 651610;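 active means mean replicate inhibition score of at least 50 and every replicate individually at or above 50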;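 further: 0% = plate neutral controls and 100% = maraviroc near 300 nM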
MITF TRPM1 HTS = increases MITF-driven TRPM1 promoter luciferase signal; SK-MEL-5 TRPM1-promoter luciferase, 24 h; % of positive control, neutral wells = 0; activation, % at 12.5 µM; 300,000 compounds, 0.75% hits; AID 588334;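 active means mean activation of at least 80% with every replicate also reaching 80%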;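 further: 0% = neutral control wells and 100% = parthenolide positive control wells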
F508del corr = CFTR F508del correction in bronchial cells; CFBE cells, YFP halide quenching; stimulated with forskolin plus potentiator P3; % fluorescence drop versus neutral controls; activity (quench increase), % at 7.58 µM; 350,000 compounds, 0.36% hits;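 active means mean added fluorescence quench of at least 8% versus neutral control, with both replicates also reaching 8%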;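 further: cells transiently co-express mutant CFTR-F508del with the halide-sensitive YFP; corrector assay measuring rescue of mutant channel to the surface after 24 h compound exposure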
Wnt act = activators of Wnt/beta-catenin signaling. activation, % at 9.35 µM. 300,000 compounds, 1.2% hits. AID 743398. Wnt/beta-catenin reporter cell assay, activator, plate reader; in the data active means activation above about 30%, passing the limit was not always enough;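 further: 0% = neutral control wells and 100% = positive control wells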
Active calls of the source: *; ? = inconclusive; nt = no result given; [ ] = another dose, or the depositor's remark.

SMILES | INS-1E GSIS act | Env fusion inh | MITF TRPM1 HTS | F508del corr | Wnt act
COC(=O)[C@H]1[C@H](CO)[C@H]2Cn3c(ccc(C4=CCCC4)c3=O)[C@@H]1N2C(=O)C1CCCCC1 | 3 | -6[16.7 µM] | nt | nt | nt
CN1/C(=C\C=Nc2ccccc2)C(C)(C)c2ccccc21 | nt | 64* | -6 | nt | -2
O=C1C(=O)N(c2ccccc2)P(=O)(N(CCCl)CCCl)N1c1ccccc1 | nt | -79 | 99* | nt | 37*
COc1ccc2c(c1OC)CN1CCc3cc4c(cc3[C@H]1C2)OCO4 | nt | nt | 10 | nt | nt
C[C@H]1CC[C@@H]2[C@@H](C)[C@H]3[C@H](C[C@H]4[C@@H]5CC=C6C[C@@H](O[C@@H]7O[C@H](CO)[C@H](O)[C@H](O[C@@H]8O[C@H](CO)[C@@H](O)[C@H](O)[C@H]8O)[C@H]7O[C@@H]7O[C@@H](C)[C@H](O)[C@@H](O)[C@H]7O)CC[C@]6(C)[C@H]5CC[C@]34C)N2C1 | 50* | nt | -42 | -2 | -1
CCN(CC)c1ccc(CN(C)CCc2ccc(OC)c(OC)c2)cc1 | -23 | 10 | 6 | nt | nt
Cc1cccc(N=Nc2ccc(N(C)C)cc2)c1 | 5 | -110 | 56 | 0 | 49*
Cc1nc(C)c(C(=O)NN=Cc2ccc(N(CCCl)CCCl)cc2)s1 | -6 | ? | 1 | 8.7* | -1
O=C(Cc1ccccc1)N1CCCCN2[C@@H](CO)[C@@H](c3ccc(-c4ccccc4)cc3)[C@@H]2C1 | -24 | nt | nt | 1 | nt
O=C(O)[C@@H]1[C@@H](CO)[C@@H]2Cn3c(ccc(C4=CCCC4)c3=O)[C@H]1N2C(=O)Cc1ccccn1 | 8 | nt | nt | 1 | nt
O=C(C1CC(c2ccc(Cl)c(Cl)c2)=NO1)N1CCC2(CC1)OCCO2 (configuration not stated) | -18 | nt | 117* | nt | nt
Cc1nnc(SCc2nc3ccccc3c(=O)n2-c2ccccc2Cl)n1N | nt | 119* | 2 | nt | 2
CCOC(=O)c1c(/N=C/c2c(O)n(-c3ccc(F)cc3)c(=S)[nH]c2=O)sc2c1CCCC2 | 75* | 7 | -6 | nt | nt
CCN1[C@@H]2c3ccc(-c4cccc(C(=O)N(C)C)c4)c(=O)n3C[C@H]1[C@H](CO)[C@H]2C(=O)OC | -1 | nt | nt | 2 | nt
C[C@H]1CN([C@@H](C)CO)C(=O)c2c(c3ccccc3n2C)-c2ccccc2CO[C@H]1CN(C)C(=O)Oc1ccccc1 | -29 | nt | nt | -2 | nt
CC1CCC(C(C)C)C(OC(=O)Cn2c(COc3ccccc3)[n+](C)c3ccccc32)C1 (configuration not stated) | 154* | 78* | -96 | 1 | -1
O=c1[nH]c2ccccc2n1C1CCN(C(CCc2ccccc2)c2nnnn2Cc2ccccc2)CC1 (configuration not stated) | -15 | 66* | nt | 3 | -3
COc1ccc(CC2C(=O)NC(C)C(=O)N(C)C3C(=O)N(C)C(Cc4ccc(O)c(c4)Oc4ccc(cc4)C3O)C(=O)NC(C)C(=O)NC(C)C(=O)N2C)cc1 (configuration not stated) | nt | 70* | nt | -1 | -10
NS(=O)(=O)c1ccc(N=Cc2c(O)n(C3CCCCC3)c(=O)n(C3CCCCC3)c2=O)cc1 | 739* | 35 | -12 | nt | -9
N#Cc1cccc(-c2ccc([C@@H]3[C@@H](CO)N4CCCCN(C(=O)Cc5ccccc5)C[C@H]34)cc2)c1 | -3 | nt | nt | -1 | nt
COC(=O)CCCC(NC(=S)N1CC2C[C@@H](C1)Cn1c2cccc1=O)C(=O)OC (some centres not stated) | 40* | 1 | 6 | 4 | -1
CC(C)(O)/C=C/C(=O)C(C)(O)C1C(O)CC2(C)C3CC=C4C(C=C(O)C(=O)C4(C)C)C3(C)C(=O)CC12C (configuration not stated) | -15 | 81* | -92 | -13 | -9
O=C(Cc1ccccc1)N1CCCCN2[C@@H](CO)[C@H](c3ccc(C#CC4(O)CCCC4)cc3)[C@@H]2C1 | -3 | nt | nt | -2 | nt
CN1/C(=C\C=C2C(=O)NC(=O)NC2=O)C(C)(C)c2ccccc21 | -3 | 40 | 9 | ? | -5
COc1cccc(-c2ccc([C@H]3[C@@H](CO)N4CCCCN(C(=O)Cc5ccncc5)C[C@H]34)cc2)c1 | 5 | nt | nt | -2 | nt
SMILES | INS-1E GSIS act | Env fusion inh | MITF TRPM1 HTS | F508del corr | Wnt act
O=C(Cc1ccccn1)N1CCCCN2[C@@H](CO)[C@H](c3ccc(-c4ccccc4)cc3)[C@@H]2C1 | 9 | nt | nt | 1 | nt
C=CCN1[C@@H]2CN(C(=O)NC(C)C)C[C@H]1C2c1ccccc1 (some centres not stated) | 11 | nt | nt | nt | nt
COc1ccc(CN2CCN(Cc3ccccc3F)CC2)cc1 | 43* | -27 | -1 | 3 | -1
O=c1c2ccccc2[nH]c(=S)n1-c1ccc2c(c1)OCCO2 | 11 | -42 | nt | -1 | 37*
CNc1ccc2nc3ccccc3[n+](C)c2c1 | -34 | -6 | -69 | -3 | 0
CN1C2CN(CC(F)(F)F)CC1C2c1ccc(Br)cc1 (configuration not stated) | 7 | nt | nt | nt | nt
O=C1C(=O)c2ccccc2-c2ccccc21 | -18 | 91* | -110 | -7 | -24
CCC(=NCc1ccc(F)cc1)c1c(O)n(C)c(=O)n(C)c1=O | nt | 80* | nt | nt | nt
C[n+]1c2ccccc2nc2ccc(NCCO)cc21 | 3 | 57* | -3 | -4 | 14
COC(=O)[C@@H]1[C@@H](CO)[C@@H]2Cn3c(ccc(-c4ccccc4F)c3=O)[C@H]1N2C(=O)C1CCC1 | 1 | nt | nt | 4 | nt
CCOC(=O)c1c(/N=C/c2c(O)n(-c3ccccc3F)c(=S)[nH]c2=O)sc2c1CCCC2 | nt | nt | -3 | nt | nt
CC=Cc1ccc2n(c1=O)C[C@H]1[C@H](CO)[C@@H](C(=O)O)[C@@H]2N1S(=O)(=O)c1ccccc1F (mixture of isomers) | 18 | 8[16.7 µM] | nt | nt | nt
CCC1CN2CCc3cc(OC)c(OC)cc3C2CC1CC1NCCc2c1[nH]c1ccc(O)cc21 (configuration not stated) | -7 | 73* | nt | -4 | -10
CN(C)c1ccc(C=C2C(=O)NC(=O)NC2=O)cc1 | -4 | 0 | 8 | -1 | 3
CC(=O)N1C2CN(C)CC1C2c1ccc(Br)cc1 (configuration not stated) | -4 | nt | nt | nt | nt
CN1C(=O)C2C[C@@]3(Br)c4ccccc4N(OOSc4ccccc4)[C@H]3N2C(=O)[C@@H]1Cc1ccccc1 (some centres not stated) | -32 | 77* | 1 | 0 | -2
COc1ccc(NC2=NC(C)(C)CS2)cc1 | 4 | -3 | 95* | -3 | 7
COC(=O)[C@H]1[C@H](CO)[C@H]2Cn3c(ccc(-c4cccc(OC)c4)c3=O)[C@@H]1N2C(=O)c1cnccn1 | 0 | nt | nt | 2 | nt
COC(=O)[C@@H]1[C@@H](CO)[C@@H]2Cn3c(ccc(-c4ccccc4F)c3=O)[C@H]1N2 | 5 | -6[16.7 µM] | nt | nt | nt
CC(=O)OC(C)(C)/C=C/C(=O)[C@](C)(O)C1[C@H](O)C[C@@]2(C)C3CC=C4C(C[C@H](O)C(=O)C4(C)C)[C@]3(C)C(=O)C[C@]12C (some centres not stated) | nt | nt | -90 | nt | nt
